Experiment [1] concerns Zika virus NS2B-NS3 protease (linked construct). Briefly: Primary screen NINDS Rhodamine qHTS for Zika virus inhibitors (AID 1347160). Further: on the % scale 0 is the no-effect control and ±100 the full control effect; nearly all actives have a fitted effect of over 55% in size. The essentials:
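Rhodamine110-peptide cleavage (1.5 µM substrate) by 25 nM linked NS2B-NS3 enzyme at pH 8.0 (Tris, Tween 20), after 15 min RT preincubation with compounds; 15-min fluorescence change normalized to controls and Hill-fitted.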

Experiment [2] deals with Calcium and integrin-binding protein 1 (Homo sapiens) (UniProt Q99828). Briefly: Primary qHTS for Identification of Calcium Integrin Binding Protein 1 (CIB1) Competitor (AID 1508620).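 Further: GST tagged CIB1 binding a fluorescein labelled alphaIIb integrin peptide tracer; top concentration of the series differs between compounds; on the % scale 0 is the no-effect control and ±100 the full control effect.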 Summed up: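 Fluorescence polarization competition: CIB1-GST (1 uM final) preincubated with compound 15 min at room temperature, then FITC-labeled alphaIIb peptide (100 nM final) added for another 15 min. Polarization read at Ex 480/Em 540.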
Sequence of Calcium and integrin-binding protein 1 (Homo sapiens) (Q99828 whole entry, looked up): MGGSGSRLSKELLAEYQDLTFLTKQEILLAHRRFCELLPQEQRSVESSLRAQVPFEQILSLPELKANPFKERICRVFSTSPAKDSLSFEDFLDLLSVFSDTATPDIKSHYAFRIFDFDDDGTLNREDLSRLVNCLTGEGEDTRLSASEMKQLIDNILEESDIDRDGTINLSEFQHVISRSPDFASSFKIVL

The target in experiment [3] is Glutathione peroxidase 1 (Homo sapiens) (UniProt P07203). Briefly: Primary qHTS Assay for Inhibitors of Recombinant Selenoprotein Glutathione Peroxidase 1 (GPX1) (AID 1845191). Further: nearly all actives have a fitted effect of over 65% in size. On activity, negative = inhibition: on the % scale 0 is the no-effect control and ±100 the full control effect. The essentials:
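GPX1 10 nM, GR 100 nM, GSH 1 mM, NADPH 0.5 mM, CHP 0.5 mM (final). 30-min cpd preincubation, RT. Ex340/Em450 read t=0, t=15 min.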
A general note: Quantitative high-throughput screening tests each substance at several concentrations.

The target in experiment [4] is Phospholipid hydroperoxide glutathione peroxidase GPX4 (Homo sapiens) (UniProt P36969). Briefly: Primary qHTS Assay for Inhibitors of Recombinant Selenoprotein Glutathione Peroxidase 4 (GPX4) (AID 1845192). Further: on the % scale 0 is the no-effect control and ±100 the full control effect; nearly all actives have a fitted effect of over 65% in size. The essentials: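 qHTS, GR-coupled: GPX4 200 nM + cpd 30 min RT → GSH 1 mM, NADPH 0.5 mM, GR 100 nM → CHP 0.5 mM start; fluor 340/450 at t0 and t15 min; no-enzyme wells as control.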
Sequence of Phospholipid hydroperoxide glutathione peroxidase GPX4 (Homo sapiens) (P36969 whole entry, looked up): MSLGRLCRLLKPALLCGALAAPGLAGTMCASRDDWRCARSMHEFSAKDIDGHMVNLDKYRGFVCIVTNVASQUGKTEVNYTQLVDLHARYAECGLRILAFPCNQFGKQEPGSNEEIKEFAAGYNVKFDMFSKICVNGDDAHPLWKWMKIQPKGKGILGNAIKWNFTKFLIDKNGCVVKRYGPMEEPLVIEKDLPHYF

Experiment [5] addresses Luciferin 4-monooxygenase (Photinus pyralis) (UniProt P08659). Kind of experiment: Primary firefly luciferase (FLuc) qHTS assay for identification of artifact compounds. (AID 1845220).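 Further: plate controls were DMSO vehicle for no effect and no enzyme for full effect; nearly all actives have a fitted effect of over 60% in size.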 The following applies: outcome: dose series up to 54.1 µM unless noted. The essentials:
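In this counter-screen for luciferase artifacts, test compounds met substrate (10 uM each luciferin and ATP) before 10 nM enzyme started the reaction. Light output was measured 5 min later.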

A short description of experiment [6]: Primary fluorescence-based thiol-reactive (MSTI) qHTS assay for identification of artifact compounds. (AID 1845221).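 Further: thiol-reactive compounds lower the probe fluorescence signal; nearly all actives have a fitted effect of over 65% in size.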 The essentials:
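Reactivity toward the thiol probe MSTI (4 uM) is scored by fluorescence at Ex/Em 525/598 nm after 1 h at room temperature. Acetyl-MSTI and MSTI define the activity scale.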

Experiment [7] relates to Nanoluciferase (engineered Oplophorus gracilirostris luciferase). Briefly: Primary Nanoluciferase (NLuc) qHTS assay for identification of artifact compounds. (AID 1845222).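 Further: NLuc secreted into diluted conditioned medium of S16 cells.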 The essentials: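 Using secreted nanoluciferase in S16 culture medium (0.22 um filtered, 1:55 dilution), compounds were preincubated 15 min at RT. Signal was generated with Nano-Glo reagent (1:100) over 5 min.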

A further experiment has as its system HaCat. Briefly: Cytotoxic Profiling of Annotated Libraries Using Quantitative High-Throughput Screening (AID 1296008). Further: nearly all actives have a fitted effect of over 60% in size. Further: potency means the concentration at half of the fitted maximal effect. On max response: on the % scale 0 is the no-effect control and ±100 the full control effect. The following applies: Five cell lines viability, CellTiter-Glo ATP luminescence, 48-72 h; max response: active compounds read low. Summed up:
(§1)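 Compounds were pin-transferred onto cells and incubated 48 or 72 hr at 37 degree Celsius, 95% humidity. CellTiter-Glo was added, plates sat 10 min at room temperature, then ATP-coupled luminescence was imaged as the viability read-out.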
(Cellular ATP, detected with luciferase, serves as a proxy for viable cell number.)

A further experiment relates to C33A. Kind of experiment: Primary qHTS to identify gynecologic anti-cancer compounds using libraries of approved drugs and bioactive compounds (AID 1345084). Further: nearly all actives have a fitted effect of over 55% in size. Further: potency means the concentration at half of the fitted maximal effect. The following applies: Gynecologic cancer cell panel viability, ATPlite luminescence, 48 h; series mostly up to 57.5 µM. Summed up:
(§2)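 Measured: luminescence after ATPlite addition (15 min, RT). Exposure: 48 h, 37 C, 5% CO2.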

For another experiment, the system named is CAOV3. The description is as above. The following applies: Gynecologic cancer cell panel viability, ATPlite luminescence, 48 h; series mostly up to 57.5 µM. The essentials:
as §2

Another experiment concerns CASKI. The description is as above. Particulars: Gynecologic cancer cell panel viability, ATPlite luminescence, 48 h; series mostly up to 57.5 µM. The essentials: as §2
In a further experiment the test system is Es-2. The description is as above. Particulars: Gynecologic cancer cell panel viability, ATPlite luminescence, 48 h; series mostly up to 57.5 µM. The essentials:
as §2

The next experiment has as its system Hek293T. The description is as above. The following applies: Gynecologic cancer cell panel viability, ATPlite luminescence, 48 h, control line for the selectivity index; series mostly up to 57.5 µM. Summed up: as §2
The next experiment has as its system OV90. The experiment is described as above. The following applies: Gynecologic cancer cell panel viability, ATPlite luminescence, 48 h; series mostly up to 57.5 µM. Summed up:
as §2

In a further experiment the test system is PA-1. The description is as above. Particulars: Gynecologic cancer cell panel viability, ATPlite luminescence, 48 h; series mostly up to 57.5 µM. The essentials:
as §2

The test system of another experiment is Tov-21-G. The experiment is described as above. Particulars: Gynecologic cancer cell panel viability, ATPlite luminescence, 48 h; series mostly up to 57.5 µM. The essentials:
as §2

In another experiment the test system is Tov112D. Described as above. Particulars: Gynecologic cancer cell panel viability, ATPlite luminescence, 48 h; series mostly up to 57.5 µM. The essentials: as §2
A short description of experiment [8]: Primary redox qHTS assay for identification of artifact compounds. (AID 1845223).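 Further: 0% = DMSO and 100% = reference compound.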 Summed up:
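Redox-cycling detection via DTT (250 uM final) oxidation coupled to Amplex Red (25 uM)/HRP (250 mU/mL) in HBSS. 15 min preincubation plus 30 min after DTT, room temperature. Ex/Em 525/598 nm; 4-parameter Hill fit against DMSO and 10 uM DA3003.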

In a further experiment the test system is NIH3T3. Kind of experiment: Cytotoxic Profiling of Annotated Libraries Using Quantitative High-Throughput Screening (AID 1296008). Further: nearly all actives have a fitted effect of over 60% in size. Further: potency means the concentration at half of the fitted maximal effect. On max response: on the % scale 0 is the no-effect control and ±100 the full control effect. Particulars: Five cell lines viability, CellTiter-Glo ATP luminescence, 48-72 h; max response: active compounds read low. The essentials:
as §1

The next experiment relates to JEG-3. Kind of experiment: Primary qHTS to identify gynecologic anti-cancer compounds using libraries of approved drugs and bioactive compounds (AID 1345084). Further: nearly all actives have a fitted effect of over 55% in size. Further: potency means the concentration at half of the fitted maximal effect. Particulars: Gynecologic cancer cell panel viability, ATPlite luminescence, 48 h; series mostly up to 57.5 µM. The essentials:
as §2

A number with no mark means an inactive call. Results filed as inconclusive are left out. Active and inactive are the calls of the source. The call rests on the fitted dose curve; in most records, active means well fitted curve in the direction sought with a large enough effect; inconclusive means small, poorly fitted or top-dose-only effect, or another doubt; inactive means no such curve, though single readings can be large; an effect the other way counts as inactive or inconclusive.

Sequence of Glutathione peroxidase 1 (Homo sapiens) (P07203 whole entry, looked up): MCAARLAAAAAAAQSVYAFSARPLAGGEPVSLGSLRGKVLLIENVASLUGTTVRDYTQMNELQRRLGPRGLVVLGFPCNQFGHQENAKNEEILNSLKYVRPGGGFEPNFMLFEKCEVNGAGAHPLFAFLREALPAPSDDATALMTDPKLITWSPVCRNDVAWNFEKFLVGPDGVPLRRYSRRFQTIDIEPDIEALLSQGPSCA

In the case of `CC(=O)O[C@H]1C[C@@H](C)O[C@H]2O[C@@H]3CC4CC[C@@H]5C(CC[C@]6(C)[C@@H](C7=CC(=O)OC7)CC[C@]56O)[C@@]4(C=O)C[C@H]3O[C@]21O` (some centres undefined), the Potency result in experiment [1], in [2], in experiment [3], in experiment [4], in [6] and in experiment [7] was “inactive” each time. The outcome in experiment [5] was inactive. For the same molecule, the Potency with HaCat is 172 nM (active); with C33A, 100 nM (active); in the experiment with CAOV3 it was 282 nM (active); in the experiment on CASKI it was 562 nM (active); in the experiment with Es-2, 126 nM (active); in the experiment on Hek293T it was 158 nM (active). For the same molecule, the Potency in the experiment with OV90 is 562 nM (active); with PA-1 it was 126 nM (active); in the experiment on Tov-21-G it was 100 nM (active); in the experiment with Tov112D, 100 nM (active).
Turning to `CC(=O)C1CCC2C3CCC4C[C@@H](O)CCC4(C)C3CCC12C` (some centres undefined), the Potency entry in experiment [2], in [3], in experiment [4], in [6], in experiment [7] and in experiment [8] was “inactive” in each case. In addition, the Potency entry in the experiment with C33A, in the experiment on CAOV3, in the experiment on CASKI, with Es-2, in the experiment on Hek293T and in the experiment on JEG-3 was “inactive” each time. Also, the Potency result with OV90, in the experiment on PA-1, with Tov-21-G and with Tov112D was “inactive” each time. For the same molecule, the outcome (in experiment [5]; with NIH3T3) was inactive. In the experiment on HaCat, the max response was -9.42%.
Turning to `C/C=C(\C)C(=O)OC1CC2C(CC=C3CC(OC4CC(OC)C(OC5CC(OC)C(OC6CC(OC)C(OC7CC(OC)C(O)C(C)O7)C(C)O6)C(C)O5)C(C)O4)CCC32C)C2(O)CCC(C(C)=O)C12C` (centres undefined), the Potency result in experiment [1], in experiment [2], in experiment [3] and in experiment [4] was “inactive” in each case. The activity change, negative = inhibition in experiment [5] was 3.09% [at 11.6 µM]. Besides, the activity change, negative = thiol reactive in [6] is 0.247% [at 11.5 µM]. The activity, negative = inhibition in experiment [7] was 1.71% [at 11.6 µM]. Further, in [8], the redox activity (% of DA3003) was 4.9% [at 11.5 µM]. The call in the experiment on HaCat and in the experiment on NIH3T3 was inactive. In addition, the activity change, negative = cytotoxicity with C33A is -3.2% [at 11.6 µM]; in the experiment with CAOV3, 3.23% [at 11.6 µM]; in the experiment with CASKI, -11.1% [at 11.6 µM]; with Es-2 it was -0.231% [at 11.6 µM]; in the experiment with Hek293T, -2.97% [at 11.6 µM]; in the experiment with JEG-3 it was -3.8% [at 11.6 µM]. For the same molecule, the activity change, negative = cytotoxicity in the experiment on OV90 was -21.5% [at 11.6 µM]; in the experiment with PA-1 it was -6.71% [at 11.6 µM]; in the experiment on Tov-21-G, 1.18% [at 11.6 µM]; in the experiment on Tov112D, -0.393% [at 11.6 µM].
As for `C[C@]12CC[C@@H](O[C@@H]3O[C@H](CO)[C@@H](O)[C@H](O)[C@H]3O)C[C@@]1(O)CCC1C2CC[C@]2(C)[C@@H](C3=CC(=O)OC3)CC[C@]12O` (some centres undefined), the Potency entry in experiment [1], in [2], in [3], in experiment [7] and in experiment [8] was “inactive” throughout. Also, the molecule was classed as inactive (in experiment [5]; with NIH3T3). Further, the Potency in the experiment with HaCat was 1000 nM (active); with C33A, 199 nM (active); in the experiment with CAOV3, 501 nM (active); in the experiment with Es-2, 355 nM (active); in the experiment on Hek293T, 199 nM (active); in the experiment on OV90 it was 1120 nM (active). The Potency in the experiment on PA-1 was 355 nM (active); with Tov-21-G, 178 nM (active); with Tov112D it was 112 nM (active).
On to `C/C=C1/CN2CC[C@]34C(=Nc5ccccc53)[C@@H]2C[C@@H]1[C@H]4C(=O)OC`, for which the Potency entry (in experiment [1]; in experiment [2]; in [3]; in experiment [7]; in experiment [8]; with C33A) was “inactive” in each case. The Potency result in the experiment with CAOV3, with CASKI, in the experiment on Es-2, in the experiment on Hek293T, with JEG-3 and in the experiment with OV90 was “inactive” throughout. The Potency entry in the experiment with PA-1, in the experiment on Tov-21-G and in the experiment on Tov112D was “inactive” throughout. Moreover, in experiment [5], the call was inactive. The max response in the experiment on HaCat is -0.364%; with NIH3T3, -14.3%.
With `CC1(C)C(=O)N(c2ccc(C#N)c(C(F)(F)F)c2)C(=S)N1c1ccc(C(N)=O)c(F)c1`, the Potency result in experiment [1], in [2], in [3], in [4], in [6] and in experiment [7] was “inactive” each time. Also, the Potency entry (in experiment [8]; with C33A; in the experiment on CASKI; in the experiment with Es-2; in the experiment on Hek293T; in the experiment with JEG-3) was “inactive” each time. In addition, the Potency entry in the experiment on OV90, in the experiment on PA-1, in the experiment on Tov-21-G and with Tov112D was “inactive” in each case. The molecule was classed as inactive (in [5]; with HaCat). For the same molecule, the max response with NIH3T3 is 0.467%.

For the origin of these results see PubChem BioAssay (NCATS).
